# Laboratory results taken from PubChem BioAssay AID651604 (The Scripps Research Institute Molecular Screening Center, 2012).
# The whole screen tested about 1,500 compounds, of which about 1,400 (93%) were called active. Cut-off read from the data, not from the text of the source: active = inhibition above about 9.5%; inactive = the rest. The set was probably picked from earlier hits. These entries were drawn from the full list.
# Assay: binders of control antibody PGV04, counter-screen for PG9 antibody binder project, biochemical, TR-FRET, distinct HIV envelope site (AID 651604)
# Conditions: TR-FRET PGV04 antibody-gp120 binding, at 6.7 µM, stronger effect = higher value
row,Structure (SMILES),inhibition
1,N#CC1=C(N)Oc2c(c(=O)oc3ccccc23)C1c1ccccc1OC(=O)c1cccs1 (configuration not stated),28% (active)
2,CCN(CC)C(=O)c1ccc(NC(=O)c2sccc2-c2ccccc2)cc1,25.4% (active)
